Drawing on ChEMBL document CHEMBL1201862, “PubChem BioAssay data set” (2004), this text covers Potency for 11 compounds.

Molecules are shown by their SMILES.

In this assay the target is Huntingtin (Homo sapiens) (UniProt P42858). As to the kind of experiment: Quantitative High-Throughput Multiplex Assay to Identify Dual Action Probes in a Cell Model of Huntington: Summary. [Related pubchem assays (depositor defined):AID1471, AID1688, AID2669, AID2672, AID2673, AID2713]. Type of assay: functional.
Chain of Huntingtin (Homo sapiens) (P42858 whole entry): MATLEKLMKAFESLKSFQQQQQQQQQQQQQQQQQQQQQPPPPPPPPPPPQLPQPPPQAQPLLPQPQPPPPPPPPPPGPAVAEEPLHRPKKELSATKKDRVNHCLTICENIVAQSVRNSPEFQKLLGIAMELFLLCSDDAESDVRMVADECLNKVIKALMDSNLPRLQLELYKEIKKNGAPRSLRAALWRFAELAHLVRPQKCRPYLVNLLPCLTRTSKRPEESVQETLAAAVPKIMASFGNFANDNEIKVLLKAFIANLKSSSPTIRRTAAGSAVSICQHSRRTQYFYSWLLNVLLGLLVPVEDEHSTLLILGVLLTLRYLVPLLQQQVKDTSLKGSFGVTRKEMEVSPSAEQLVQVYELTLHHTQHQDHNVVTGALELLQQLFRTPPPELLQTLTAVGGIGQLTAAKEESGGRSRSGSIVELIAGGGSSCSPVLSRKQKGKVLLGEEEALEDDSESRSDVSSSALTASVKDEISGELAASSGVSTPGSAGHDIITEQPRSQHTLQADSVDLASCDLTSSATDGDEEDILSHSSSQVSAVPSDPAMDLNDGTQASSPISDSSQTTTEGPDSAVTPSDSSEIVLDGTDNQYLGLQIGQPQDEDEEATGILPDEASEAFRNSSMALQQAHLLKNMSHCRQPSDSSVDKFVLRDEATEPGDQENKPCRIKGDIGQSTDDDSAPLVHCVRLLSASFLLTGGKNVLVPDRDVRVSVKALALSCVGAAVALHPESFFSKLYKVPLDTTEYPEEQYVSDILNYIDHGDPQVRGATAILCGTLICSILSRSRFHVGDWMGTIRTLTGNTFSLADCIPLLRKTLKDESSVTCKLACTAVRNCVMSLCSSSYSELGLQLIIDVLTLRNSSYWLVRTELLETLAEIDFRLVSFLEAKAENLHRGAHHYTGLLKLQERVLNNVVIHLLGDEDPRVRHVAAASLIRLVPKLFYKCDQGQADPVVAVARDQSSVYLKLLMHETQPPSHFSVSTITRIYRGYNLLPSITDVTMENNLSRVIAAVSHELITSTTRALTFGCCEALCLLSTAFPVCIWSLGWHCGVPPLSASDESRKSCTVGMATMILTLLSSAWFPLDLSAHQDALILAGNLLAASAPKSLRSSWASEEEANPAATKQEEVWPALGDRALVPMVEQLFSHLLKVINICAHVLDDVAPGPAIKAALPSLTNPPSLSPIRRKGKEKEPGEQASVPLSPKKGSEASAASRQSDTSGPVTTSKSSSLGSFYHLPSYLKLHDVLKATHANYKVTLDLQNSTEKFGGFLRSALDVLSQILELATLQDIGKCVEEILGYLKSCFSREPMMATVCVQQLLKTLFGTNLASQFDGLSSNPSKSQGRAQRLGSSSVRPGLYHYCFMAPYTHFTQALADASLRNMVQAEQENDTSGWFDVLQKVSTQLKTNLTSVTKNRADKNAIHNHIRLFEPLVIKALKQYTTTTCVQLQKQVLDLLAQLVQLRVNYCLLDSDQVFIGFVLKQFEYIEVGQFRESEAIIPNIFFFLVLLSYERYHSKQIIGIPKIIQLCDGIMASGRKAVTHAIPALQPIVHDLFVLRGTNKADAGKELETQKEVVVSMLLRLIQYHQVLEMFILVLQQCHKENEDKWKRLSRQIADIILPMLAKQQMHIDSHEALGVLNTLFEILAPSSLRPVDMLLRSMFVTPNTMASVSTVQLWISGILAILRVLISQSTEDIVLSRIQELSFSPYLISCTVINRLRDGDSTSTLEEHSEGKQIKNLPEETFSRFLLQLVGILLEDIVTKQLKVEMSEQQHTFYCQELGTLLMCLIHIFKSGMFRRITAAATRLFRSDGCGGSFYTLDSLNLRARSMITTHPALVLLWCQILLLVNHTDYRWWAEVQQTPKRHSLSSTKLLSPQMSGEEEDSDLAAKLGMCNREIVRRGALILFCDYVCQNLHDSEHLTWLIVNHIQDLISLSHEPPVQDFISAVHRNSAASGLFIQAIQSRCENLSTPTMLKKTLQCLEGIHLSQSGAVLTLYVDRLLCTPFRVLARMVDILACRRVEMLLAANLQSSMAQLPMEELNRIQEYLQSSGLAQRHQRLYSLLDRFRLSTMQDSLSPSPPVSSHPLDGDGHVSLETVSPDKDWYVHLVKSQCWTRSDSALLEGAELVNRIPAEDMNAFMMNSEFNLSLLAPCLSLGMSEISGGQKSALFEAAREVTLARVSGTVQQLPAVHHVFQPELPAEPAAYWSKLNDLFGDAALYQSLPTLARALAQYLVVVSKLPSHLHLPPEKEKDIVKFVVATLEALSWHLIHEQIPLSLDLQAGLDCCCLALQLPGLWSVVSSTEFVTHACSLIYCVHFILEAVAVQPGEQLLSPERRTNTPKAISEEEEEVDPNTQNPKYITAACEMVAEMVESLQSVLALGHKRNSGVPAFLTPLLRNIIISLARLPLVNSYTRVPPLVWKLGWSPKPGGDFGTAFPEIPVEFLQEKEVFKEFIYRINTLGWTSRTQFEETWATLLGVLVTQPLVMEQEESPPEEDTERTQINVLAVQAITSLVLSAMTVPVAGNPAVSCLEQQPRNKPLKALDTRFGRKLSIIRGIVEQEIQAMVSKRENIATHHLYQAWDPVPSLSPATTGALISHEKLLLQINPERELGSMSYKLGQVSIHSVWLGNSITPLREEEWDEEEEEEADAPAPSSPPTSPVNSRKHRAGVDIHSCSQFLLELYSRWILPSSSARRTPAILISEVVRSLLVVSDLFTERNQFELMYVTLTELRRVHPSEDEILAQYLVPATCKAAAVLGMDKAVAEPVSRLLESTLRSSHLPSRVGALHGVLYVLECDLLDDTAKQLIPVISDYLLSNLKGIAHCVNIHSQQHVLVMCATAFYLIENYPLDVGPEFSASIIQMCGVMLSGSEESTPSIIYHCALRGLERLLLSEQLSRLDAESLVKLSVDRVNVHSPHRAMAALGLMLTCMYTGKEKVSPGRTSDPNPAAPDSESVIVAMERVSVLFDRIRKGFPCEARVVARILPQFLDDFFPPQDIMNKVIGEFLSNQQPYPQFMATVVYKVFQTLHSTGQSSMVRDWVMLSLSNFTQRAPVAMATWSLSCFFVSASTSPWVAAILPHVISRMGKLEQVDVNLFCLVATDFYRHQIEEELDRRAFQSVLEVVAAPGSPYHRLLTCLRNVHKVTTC
Consider `COc1cccc(-c2csc3ncnc(Sc4nnnn4C)c23)c1`, for which the Potency was 7.94 µM (active).
For `Cn1nnnc1Sc1ncnc2scc(-c3ccccc3C(F)(F)F)c12` the value was 25.1 µM (active).
Take `Cc1ccc(-c2csc3ncnc(Sc4nnnn4C)c23)cc1`: the Potency was 15.8 µM (active).
Take `Cn1nnnc1Sc1ncnc2scc(-c3ccccc3)c12`: the Potency was 8.68 µM.
For `COc1ccccc1-c1csc2ncnc(Sc3nnnn3C)c12` the value was 79.4 µM (active); for `Cn1nnnc1Sc1ncnc2scc(-c3cccc(F)c3)c12`, 7.94 µM (active).
On to `Cc1ccccc1-c1csc2ncnc(Sc3nnnn3C)c12`, for which the Potency is 63.1 µM (active).
The result for `COc1ccc(-c2csc3ncnc(Sc4nnnn4C)c23)cc1` reads 12.6 µM (active); that for `Cn1nnnc1Sc1ncnc2scc(-c3ccccc3F)c12`, 12.6 µM (active); that for `Cn1nnnc1Sc1ncnc2scc(-c3ccc(Cl)cc3)c12`, 15.8 µM (active).
For the compound `Cc1cccc(-c2csc3ncnc(Sc4nnnn4C)c23)c1`, the Potency is 15.8 µM (active).
